Data from PubChem BioAssay AID1159580 (chemical genetic matrix, 2015).
Several values for one entry are separate records, joined by “and”; a condition that tells them apart may be missing. Equal entries are not always repeated. Hit rate of the full screen: of about 5,500 compounds, about 2,000 (36%) were called active. About 18% were inconclusive and are not listed. Rule as the data show it: active = normalized growth mostly below about 0.91 (no sharp cut-off); inconclusive = no clear call, values can overlap the other calls; inactive = mostly above about 0.92. The list shows a part of the results.

Assay: chemical genetic growth profiling, strain panel (AID 1159580);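 also: tested at 20 µM; growth read once vehicle control cultures reached saturation at 30 °C; 1 = growth at the plate median or of vehicle wells; lower values mean less growth of the strain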
Conditions: growth OD

Measured: normalized growth

COC(=O)C1=CCCN(C)C1
inactive: S. cerevisiae deletion strains, locus YKL068W, active compounds read low 0.996 | S. cerevisiae deletion strains, locus YKL085W, strain MDH1 (second series), active compounds read low 0.997 | S. cerevisiae deletion strains, locus YKL085W, strain MDH1, active compounds read low 0.997 | S. cerevisiae deletion strains, locus YKL160W, strain elf1, active compounds read low 1.03 | S. cerevisiae deletion strains, locus YKL190W, strain CNB1, active compounds read low 1 | S. cerevisiae deletion strains, locus YKR001C, strain vps1, active compounds read low 1.01 | S. cerevisiae deletion strains, locus YKR026C, strain gcn3, active compounds read low 1.01 | S. cerevisiae deletion strains, locus YKR091W, strain srl3, active compounds read low 1.01 | S. cerevisiae deletion strains, locus YLL001W, strain dnm1, active compounds read low 0.989 | S. cerevisiae deletion strains, locus YLL026W, active compounds read low 1.02 | S. cerevisiae deletion strains, locus YLL041C, strain sdh2, active compounds read low 0.991 | S. cerevisiae deletion strains, locus YLR027C, strain aat2, active compounds read low 1 | S. cerevisiae deletion strains, locus YLR039C, strain RIC1, active compounds read low 0.983 | S. cerevisiae deletion strains, locus YLR058C, strain SHM2, active compounds read low 0.973 | S. cerevisiae deletion strains, locus YLR102C, strain apc9, active compounds read low 1 | S. cerevisiae deletion strains, locus YLR113W, strain HOG1, active compounds read low 0.994 | S. cerevisiae deletion strains, locus YLR221C, strain rsa3, active compounds read low 0.992 | S. cerevisiae deletion strains, locus YLR258W, strain gsy2, active compounds read low 1.01 | S. cerevisiae deletion strains, locus YLR262C, strain YPT6 (second series), active compounds read low 0.986 | S. cerevisiae deletion strains, locus YLR262C, strain YPT6, active compounds read low 0.953 | S. cerevisiae deletion strains, locus YLR268W, strain sec22, active compounds read low 1 | S. cerevisiae deletion strains, locus YLR320W, strain mms22, active compounds read low 0.961 | S. cerevisiae deletion strains, locus YLR330W, strain CHS5, active compounds read low 0.991 | S. cerevisiae deletion strains, locus YLR342W, strain FKS1 (second series), active compounds read low 1.01 | S. cerevisiae deletion strains, locus YLR342W, strain FKS1, active compounds read low 0.995 | S. cerevisiae deletion strains, locus YLR357W, strain rsc2, active compounds read low 1.01 | S. cerevisiae deletion strains, locus YLR370C, strain arc18, active compounds read low 1 | S. cerevisiae deletion strains, locus YLR371W, strain rom2, active compounds read low 0.999 | S. cerevisiae deletion strains, locus YLR384C, strain iki3, active compounds read low 1.02 | S. cerevisiae deletion strains, locus YLR418C, strain cdc73, active compounds read low 1.02 | S. cerevisiae deletion strains, locus YML016C, strain PPZ1, active compounds read low 0.987 | S. cerevisiae deletion strains, locus YML032C, strain rad52, active compounds read low 0.983 | S. cerevisiae deletion strains, locus YML120C, strain ndi1, active compounds read low 1 | S. cerevisiae deletion strains, locus YML124C, strain tub3, active compounds read low 0.994 | S. cerevisiae deletion strains, locus YMR058W, strain fet3, active compounds read low 1.03 | S. cerevisiae deletion strains, locus YMR078C, strain ctf18, active compounds read low 0.996 | S. cerevisiae deletion strains, locus YMR125W, strain sto1, active compounds read low 1.02 | S. cerevisiae deletion strains, locus YMR129W, active compounds read low 1 | S. cerevisiae deletion strains, locus YMR205C, strain PFK2, active compounds read low 0.955 | S. cerevisiae deletion strains, locus YMR223W, strain ubp8, active compounds read low 0.981 | S. cerevisiae deletion strains, locus YMR231W, strain pep5, active compounds read low 1.01 | S. cerevisiae deletion strains, locus YMR263W, strain SAP30, active compounds read low 0.984 | S. cerevisiae deletion strains, locus YMR307W, strain GAS1, active compounds read low 1.01 and 0.99 | S. cerevisiae deletion strains, locus YNL067W, strain RPL9B, active compounds read low 0.979 | S. cerevisiae deletion strains, locus YNL071W, strain lat1, active compounds read low 1.01 | S. cerevisiae deletion strains, locus YNL128W, strain TEP1, active compounds read low 0.986 | S. cerevisiae deletion strains, locus YNL153C, strain GIM3, active compounds read low 0.983 | S. cerevisiae deletion strains, locus YNL175C, strain NOP13, active compounds read low 1.04 | S. cerevisiae deletion strains, locus YNL183C, strain NPR1, active compounds read low 0.953 | S. cerevisiae deletion strains, locus YNL197C, strain WHI3, active compounds read low 1 | S. cerevisiae deletion strains, locus YNL209W, strain ssb2, active compounds read low 1 | S. cerevisiae deletion strains, locus YNL224C, strain SQS1, active compounds read low 1 | S. cerevisiae deletion strains, locus YNL233W, strain BNI4, active compounds read low 0.99 | S. cerevisiae deletion strains, locus YNL248C, strain rpa49, active compounds read low 1.02 | S. cerevisiae deletion strains, locus YNL250W, strain rad50, active compounds read low 0.993 | S. cerevisiae deletion strains, locus YNL271C, strain bni1, active compounds read low 0.995 | S. cerevisiae deletion strains, locus YNL298W, strain CLA4, active compounds read low 1 | S. cerevisiae deletion strains, locus YNL307C, strain MCK1, active compounds read low 0.996 | S. cerevisiae deletion strains, locus YNL322C, strain KRE1 (second series), active compounds read low 1.03 | S. cerevisiae deletion strains, locus YNL322C, strain KRE1, active compounds read low 0.985 | S. cerevisiae deletion strains, locus YNR049C, strain mso1, active compounds read low 0.995 | S. cerevisiae deletion strains, locus YNR052C, strain pop2, active compounds read low 0.995 | S. cerevisiae deletion strains, locus YOL006C, strain TOP1, active compounds read low 0.981 | S. cerevisiae deletion strains, locus YOL012C, strain htz1 0.9 | S. cerevisiae deletion strains, locus YOL147C, strain pex11, active compounds read low 0.992 | S. cerevisiae deletion strains, locus YOR001W, strain rrp6, active compounds read low 0.971 | S. cerevisiae deletion strains, locus YOR061W, strain CKA2, active compounds read low 0.968 | S. cerevisiae deletion strains, locus YOR069W, strain VPS5, active compounds read low 0.997 | S. cerevisiae deletion strains, locus YOR070C, strain gyp1, active compounds read low 1.01 | S. cerevisiae deletion strains, locus YOR080W, strain dia2, active compounds read low 1 | S. cerevisiae deletion strains, locus YOR083W, strain WHI5 (second series), active compounds read low 1.02 | S. cerevisiae deletion strains, locus YOR083W, strain WHI5, active compounds read low 1.01 | S. cerevisiae deletion strains, locus YOR106W, strain vam3, active compounds read low 1.04 | S. cerevisiae deletion strains, locus YOR136W, strain idh2, active compounds read low 1 | S. cerevisiae deletion strains, locus YOR144C, strain elg1, active compounds read low 0.997 | S. cerevisiae deletion strains, locus YOR184W, strain ser1, active compounds read low 0.989 | S. cerevisiae deletion strains, locus YOR231W, strain MKK1, active compounds read low 0.994 | S. cerevisiae deletion strains, locus YOR265W, strain rbl2, active compounds read low 1 | S. cerevisiae deletion strains, locus YOR270C, strain vph1, active compounds read low 1.01 | S. cerevisiae deletion strains, locus YOR290C, strain snf2, active compounds read low 1.02 | S. cerevisiae deletion strains, locus YOR316C, strain cot1, active compounds read low 0.993 | S. cerevisiae deletion strains, locus YPL051W, strain arl3, active compounds read low 1.03 | S. cerevisiae deletion strains, locus YPL055C, strain LGE1, active compounds read low 0.977 and 1.03 | S. cerevisiae deletion strains, locus YPL078C, strain atp4, active compounds read low 1.03 | S. cerevisiae deletion strains, locus YPL106C, strain sse1, active compounds read low 1.04 | S. cerevisiae deletion strains, locus YPL240C, strain hsp82, active compounds read low 1 | S. cerevisiae deletion strains, locus YPL241C, strain CIN2, active compounds read low 0.994 | S. cerevisiae deletion strains, locus YPL256C, strain CLN2, active compounds read low 1 | S. cerevisiae deletion strains, locus YPR119W, strain clb2, active compounds read low 0.991 | S. cerevisiae deletion strains, locus YPR141C, strain kar3, active compounds read low 0.99 | S. cerevisiae deletion strains, locus YPR163C, strain tif3, active compounds read low 0.999 | S. cerevisiae deletion strains, locus YPR167C, strain met16, active compounds read low 1 | S. cerevisiae deletion strains, strain wtn01, active compounds read low 0.994 | S. cerevisiae strains, strain wild type, active compounds read low 0.993
